Test results: PubChem BioAssay AID1878 (Sanford-Burnham Center for Chemical Genomics, 2009)
The campaign covered roughly 1,000 compounds. About 200 (20%) were called active. The list is a sample of the results. Potency and affinity values are given separately. Values without a mark were called inactive. No stated cut-off is given here; in the data, active means inhibition above about 55%; inactive means the rest.

Biological target: Dual specificity protein phosphatase 3 (Homo sapiens) (UniProt P51452)
Sequence (P51452 whole entry, looked up): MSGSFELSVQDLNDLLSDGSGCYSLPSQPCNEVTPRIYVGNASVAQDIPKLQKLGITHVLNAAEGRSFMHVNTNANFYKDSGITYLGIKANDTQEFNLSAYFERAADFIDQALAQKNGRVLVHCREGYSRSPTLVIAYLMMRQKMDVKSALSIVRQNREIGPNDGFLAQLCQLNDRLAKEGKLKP
Experiment: VHR1 phosphatase inhibitors, biochemical (AID 1878)
Settings: recombinant VHR phosphatase, fluorogenic substrate; at 13.3 µM; active compounds read high

Question: With `C/C(=N\NC(=O)CNC(=O)c1cccc(F)c1)c1ccc2ccccc2c1` as the molecule, how does the inhibition read?
Answer: The inhibition was 1.1%.

Question: For `Cc1ccc(NC(=S)c2ccc3ccccc3n2)c(C)c1`, which inhibition is on record?
Answer: Its inhibition is 5.5%.

Question: `Cc1ccc2c(c1)N(CC(=O)NCCCN1CCCCC1C)C(=O)c1cccnc1O2` (centres undefined) was tested. Which inhibition did it give?
Answer: Its inhibition is -7.1%.

Question: `Cc1ccc(CN2C(=O)CC(Nc3ccc(N4CCOCC4)cc3)C2=O)cc1` (centres undefined) was tested. Which inhibition did it give?
Answer: The inhibition was 1.9%.

Question: With `Cc1ccc(N2C(=O)CC(N3CCN(S(=O)(=O)c4ccccc4)CC3)C2=O)c(C)c1` (centres undefined) as the molecule, how does the inhibition read?
Answer: Its inhibition is -2.4%.

Question: With `O=C(CN1C(=O)S/C(=C\c2ccc(-c3cc(C(=O)O)ccc3Cl)o2)C1=O)Nc1ccc2c(c1)OCO2` as the molecule, how does the inhibition read?
Answer: The inhibition was 91.9% (active).

Question: `O=C(Nc1cc([N+](=O)[O-])ccc1O)c1cccc(C(=O)Nc2cc([N+](=O)[O-])ccc2O)c1` was tested. Which inhibition did it give?
Answer: The inhibition was 98.4% (active).

Question: How did the inhibition turn out when `CC1CC(C)CN(CCCNC(=O)C2CCCN(S(=O)(=O)N3CC(C)CC(C)C3)C2)C1` (centres undefined) was run?
Answer: The inhibition was 20.9%.

Question: For `CCC1CCCCN1CCCNC(=O)C1CC(=O)N(CCc2ccccc2)C1` (centres undefined), which inhibition is on record?
Answer: The inhibition was 20.9%.

Question: Which inhibition does the source give for `O=C(/C=C/c1c(Cl)nc2ccccn12)N1CCN(c2ccc(F)cc2)CC1` here?
Answer: Its inhibition is 26.8%.

Question: How did the inhibition turn out when `CC1CC(C)CN(CCCNC(=O)CCC(=O)N2CC(C)Oc3ccccc32)C1` (centres undefined) was run?
Answer: Its inhibition is -2.6%.

Question: For `COc1c(C(=O)Nc2ccc3[nH]c(=O)[nH]c3c2)cc2ccccc2c1Br`, which inhibition is on record?
Answer: The inhibition was 13.6%.

Question: Which inhibition does the source give for `Cc1ccc(NC(=O)COC(=O)c2nn(C)cc2Cl)cc1` here?
Answer: Its inhibition is -0.7%.

Question: Which inhibition does the source give for `CC(=O)c1ccc(NC(=O)CCn2c(=S)oc3ccccc32)cc1` here?
Answer: Its inhibition is 40.7%.

Question: Which inhibition does the source give for `CCOc1ccc(CNS(=O)(=O)c2cc(CN3C(=O)c4cccnc4C3=O)ccc2OC)cc1` here?
Answer: Its inhibition is -2.7%.

Question: Which inhibition does the source give for `CC(C)c1cc(N=NC(N)=O)cc(C(C)C)c1O` here?
Answer: Its inhibition is 0.5%.

Question: How did the inhibition turn out when `C/C(=N\NC(=O)c1ccc(OC2OCCOC2Oc2ccc(C(=O)N/N=C(\C)c3ccncc3)cc2)cc1)c1ccncc1` (centres undefined) was run?
Answer: Its inhibition is 92.7% (active).

Question: How did the inhibition turn out when `CC(=O)c1cccc(OCc2cc(C(=O)N3CC4C[C@@H]5CC3C[C@H](C4)C5)no2)c1` was run?
Answer: The inhibition was 21.3%.

Question: `COc1ccc(CN(C)C(=O)c2cccc(NS(=O)(=O)c3ccccc3)c2)cc1F` was tested. Which inhibition did it give?
Answer: Its inhibition is 6%.

Question: For `O=C1C(Cl)=C(N2CCOCC2)C(=O)N1c1ccccc1F`, which inhibition is on record?
Answer: The inhibition was -7.3%.

Question: How did the inhibition turn out when `O=C(NC(=S)Nc1ccccc1N1CCCC1)c1ccccc1Br` was run?
Answer: The inhibition was -1.6%.

Question: Which inhibition does the source give for `CN1CCN(c2nc(-c3ccccc3Cl)nc3ccccc23)CC1` here?
Answer: Its inhibition is 5.7%.

Question: How did the inhibition turn out when `CCOC(=O)c1ccc(NC(=O)CSc2nnc(CNC(=O)c3ccco3)o2)cc1` was run?
Answer: Its inhibition is 28.4%.

Question: With `N=C1/C(=C\c2ccc(-c3ccc(C(=O)O)cc3)o2)C(=O)N=C2SC=C(c3ccccc3)N12` as the molecule, how does the inhibition read?
Answer: Its inhibition is 97.1% (active).

Question: `O=S(=O)(NCCc1csc(-c2cccnc2)n1)c1ccc(F)cc1` was tested. Which inhibition did it give?
Answer: Its inhibition is -3.7%.

Question: `CCC(N)Cc1c[nH]c2ccccc12` (centres undefined) was tested. Which inhibition did it give?
Answer: The inhibition was 14.4%.

Question: `CC1(C)CC(NC(=O)c2cccc(Cl)c2)CC(C)(C)N1` was tested. Which inhibition did it give?
Answer: The inhibition was 2.3%.

Question: Which inhibition does the source give for `COc1ccc(C(=O)N2CCCCCCC2)cc1OC1CCN(C(C)C)CC1` here?
Answer: The inhibition was -3.1%.

Question: For `Cc1cccc(CC(=O)Nc2cccnc2)c1`, which inhibition is on record?
Answer: The inhibition was -5.3%.

Question: `Cc1ccc(S(=O)(=O)/C(C#N)=C/c2c(N3CCOCC3)nc3c(C)cccn3c2=O)cc1` was tested. Which inhibition did it give?
Answer: Its inhibition is 3%.

Question: `O=C(Nc1ccc2oc(-c3cccnc3)nc2c1)c1ccc2c(c1)OCCO2` was tested. Which inhibition did it give?
Answer: The inhibition was 62.5% (active).

Question: With `O=C(Nc1c(C(=O)N2CCC(N3CCCCC3)CC2)oc2ccccc12)c1ccc(F)cc1` as the molecule, how does the inhibition read?
Answer: Its inhibition is -2.2%.

Question: Which inhibition does the source give for `O=C(NCCCN1CCCCC1)c1ccc(CS(=O)c2ccc(Cl)cc2)o1` (centres undefined) here?
Answer: Its inhibition is -3.5%.

Question: How did the inhibition turn out when `CCCCN(CC)CCNC(=O)C1CCN(S(=O)(=O)c2cccc3nsnc23)CC1` was run?
Answer: Its inhibition is 8.4%.

Question: Which inhibition does the source give for `O=C(Nc1cccc(O)c1)C1CC(c2cccc(Br)c2)=NO1` (centres undefined) here?
Answer: Its inhibition is 6.5%.

Question: How did the inhibition turn out when `CCOc1cc(C2Nc3ccccc3NC3=C2C(=O)CC(C)(C)C3)ccc1OC(C)=O` (centres undefined) was run?
Answer: The inhibition was -4.7%.

Question: `C[C@@H]1NC(=O)N(c2ccc(F)cc2)C1=O` was tested. Which inhibition did it give?
Answer: Its inhibition is -6.6%.

Question: For `c1ccc(CCNC2CCCCCC2)cc1`, which inhibition is on record?
Answer: Its inhibition is 14.2%.

Question: With `Cc1cc2nc(/C=C/c3nc4cc(C)c(C)cc4[nH]3)[nH]c2cc1C` as the molecule, how does the inhibition read?
Answer: The inhibition was 82.4% (active).

Question: How did the inhibition turn out when `Cc1cccc(NC(=O)Cc2nnc(NC(=O)Nc3ccccc3F)s2)c1` was run?
Answer: Its inhibition is 16.3%.

Question: For `COCCNC(=O)c1cccc(OC2CCN(C(C)COc3ccccc3)CC2)c1` (centres undefined), which inhibition is on record?
Answer: Its inhibition is -14.8%.

Question: `CCCN1CCC(NC(=O)CC2C(=O)NCCN2Cc2ccccc2C)CC1` (centres undefined) was tested. Which inhibition did it give?
Answer: The inhibition was -11.6%.

Question: With `COC(=O)c1ccc(COc2ccc(F)cc2)o1` as the molecule, how does the inhibition read?
Answer: The inhibition was 27.9%.

Question: For `CCC(=O)N1c2ccc(S(=O)(=O)NCCc3ccc(C)cc3)cc2CC1C` (centres undefined), which inhibition is on record?
Answer: Its inhibition is 7.9%.

Question: `O=C(O)Cn1nc2c3c(cccc3c1=O)-c1ccccc1-2` was tested. Which inhibition did it give?
Answer: The inhibition was -3.4%.

Question: `C[n+]1cccc(C(=O)Nc2ccccc2)c1` was tested. Which inhibition did it give?
Answer: Its inhibition is 13.8%.

Question: For `O=C(CN1CCN(S(=O)(=O)c2ccc(Br)cc2)CC1)c1ccc(O)c(O)c1`, which inhibition is on record?
Answer: Its inhibition is -4.1%.

Question: How did the inhibition turn out when `Nc1ccc2c(c1Cl)C(=O)c1ccc(N)c(Cl)c1C2=O` was run?
Answer: Its inhibition is 99.8% (active).

Question: With `Cc1ccccc1-n1c(SCC(=O)Nc2ccccc2Cl)nc2n[nH]c(C)c2c1=N` as the molecule, how does the inhibition read?
Answer: Its inhibition is -7.4%.

Question: How did the inhibition turn out when `CCC1CCCCN1CCCNC(=O)CNC(=O)c1nn(-c2ccc(OC)c(Cl)c2)c(=O)c2ccccc12` (centres undefined) was run?
Answer: The inhibition was -5.3%.

Question: With `O=C1Nc2ccccc2C1=Nc1ccc(F)cc1` as the molecule, how does the inhibition read?
Answer: The inhibition was -4.5%.

Question: How did the inhibition turn out when `Cc1ccc(C)c(NC(=O)C(c2ccccc2)N2CCOCC2)c1` (centres undefined) was run?
Answer: Its inhibition is 6.5%.

Question: Which inhibition does the source give for `O=C(CSc1n[nH]c(-c2ccccc2O)n1)NC1CCCCC1` here?
Answer: Its inhibition is 2.6%.

Question: For `CCN1CCN(C(CNS(=O)(=O)c2ccc(OC)c(C)c2)c2cccnc2)CC1` (centres undefined), which inhibition is on record?
Answer: The inhibition was -7.5%.

Question: How did the inhibition turn out when `Nn1c(SCC(=O)Nc2ccccc2F)nnc1C1CCCCC1` was run?
Answer: The inhibition was 18.2%.

Question: How did the inhibition turn out when `Cc1ccccc1-c1nc(CS(=O)(=O)CC(=O)NC2CCCC2)c(C)o1` was run?
Answer: Its inhibition is 7.2%.

Question: With `Cc1ccc(NC(=O)C2CCN(S(=O)(=O)c3ccc4c(c3)NC(=O)CO4)CC2)cc1` as the molecule, how does the inhibition read?
Answer: Its inhibition is -0.8%.

Question: For `COc1cc(CCNC(=O)c2ccccc2NC(=O)C2=C(C)OCCS2)cc(OC)c1OC`, which inhibition is on record?
Answer: Its inhibition is -10.3%.

Question: For `Cc1c(C)c2ccc(OCC(=O)NCCCn3ccnc3)c(C)c2oc1=O`, which inhibition is on record?
Answer: The inhibition was -9.5%.
